Assay [1] in a line: ACEA_ER_80hr: ACEA Biosciences xCELLigence Real-Time Cell Analysis on Estrogen Receptor Agonism for Proliferation (AID 2282667; active = hit-call score of the fitted dose curve at least 0.9, where 1 is the maximum). As to conditions: T47D proliferation, impedance (xCELLigence), 80 h. The procedure, abridged: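 T47D human breast cells were seeded on electrode plates, monitored overnight, then exposed continuously to compounds in eight-point 1:4 dilutions from 100 uM (max 0.5% DMSO). Impedance-based growth was read at 80 h, fitted upward relative to DMSO.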

A short description of assay [2]: ATG_CRE_CIS: Attagene CIS-FACTORIAL HepG2 Assay for human cAMP Responsive Element (CRE) binding protein 3 (AID 2282926). As to conditions: HepG2 CRE cis-reporter, Attagene multiplexed mRNA; actives raise or lower the signal. The procedure, abridged:
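Capillary electrophoresis of 6-FAM-labelled, HpaI-digested PCR products quantified reporter transcripts. These came from HepG2 transiently transfected with cis-element reporters and exposed to test chemicals for 24 hours, with DMSO defining baseline activity.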

The target in assay [3] is CCAAT/enhancer-binding protein beta (Homo sapiens) (UniProt P17676). Nature of the assay: ATG_C_EBP_CIS: Attagene CIS-FACTORIAL HepG2 Assay for human CCAAT/Enhancer Binding Protein (C/EBP) beta (AID 2282927). As to conditions: HepG2 Attagene cis-factorial transcription factor reporter; actives raise or lower the signal. The gist of the method: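 HepG2 transiently transfected with multiplexed reporter units under cis-regulatory promoters reporting endogenous C/EBPb activity. After 24 h exposure, reporter mRNA assayed by RT-PCR, fluorescent labelling, HpaI digestion and capillary electrophoresis; bidirectional fitting versus DMSO.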
Chain of CCAAT/enhancer-binding protein beta (Homo sapiens) (P17676 whole entry, looked up): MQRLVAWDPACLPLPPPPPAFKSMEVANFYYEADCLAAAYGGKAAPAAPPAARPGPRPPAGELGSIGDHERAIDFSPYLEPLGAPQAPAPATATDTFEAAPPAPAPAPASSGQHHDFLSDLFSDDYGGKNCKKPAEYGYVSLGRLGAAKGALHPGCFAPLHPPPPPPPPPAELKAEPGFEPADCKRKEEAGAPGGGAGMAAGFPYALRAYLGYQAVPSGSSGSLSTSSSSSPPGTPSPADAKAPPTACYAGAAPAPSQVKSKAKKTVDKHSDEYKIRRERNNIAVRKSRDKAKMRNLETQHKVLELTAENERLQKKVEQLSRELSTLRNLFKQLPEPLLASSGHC

Assay [4] can be described thus: ATG_CMV_CIS: Attagene CIS-FACTORIAL HepG2 Assay for human CMV (Internal Marker) (AID 2282928).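 Note: endpoint acts as a background internal control marker rather than a target.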 As to conditions: HepG2 CMV promoter reporter, transcription factor profiling; actives raise or lower the signal. The gist of the method: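 Reporter transcripts from transfected HepG2 cells are isolated after 24 h of chemical dosing, reverse-transcribed and amplified. Fragments labeled with 6-FAM are cut with HpaI and quantified by capillary electrophoresis; DMSO defines baseline.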

A short description of assay [5]: ATG_DR4_LXR_CIS: Attagene CIS-FACTORIAL HepG2 Assay for human Liver X Receptor (LXR), DR4 submotif (AID 2282929). The following applies: HepG2 Attagene DR4 cis-reporter, mRNA transcription; actives raise or lower the signal. The gist of the method: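 HepG2 cells were transiently transfected with multiple cis-regulated reporter units and dosed for 24 hours. The DR4 reporter mRNA was quantified by RT-PCR, 6-FAM labelling and capillary electrophoresis. Bidirectional fits used DMSO as baseline.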

The target in assay [6] is Aryl hydrocarbon receptor (Homo sapiens) (UniProt P35869). Nature of the assay: ATG_Ahr_CIS: Attagene CIS-FACTORIAL HepG2 Assay for human Aryl Hydrocarbon Receptor (Ahr) (AID 2282930). The following applies: HepG2 AhR cis-factorial reporter transcription; actives raise or lower the signal. The procedure, abridged:
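HepG2 cells transiently transfected with cis-element-driven multiplexed reporter units; endogenous AhR activity read as reporter mRNA 24 h after dosing, via RT-PCR, 6-FAM labelling, HpaI digestion and capillary electrophoresis. Bidirectional fit relative to DMSO.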

Assay [7] can be described thus: ATG_AP_1_CIS: Attagene CIS-FACTORIAL HepG2 Assay for human Activator Protein 1 (AP-1) (AID 2282931). The following applies: HepG2 Attagene cis-factorial AP-1 reporter mRNA; actives raise or lower the signal. The procedure, abridged: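 HepG2 cells transiently transfected with cis-element-driven reporter transcription units, dosed for 24 hours. Reporter mRNA measured by RT-PCR, 6-FAM labelling, HpaI digestion and capillary electrophoresis. Bidirectional fitting against DMSO baseline.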

A short description of assay [8]: ATG_BRE_CIS: Attagene CIS-FACTORIAL HepG2 Assay for human Bone Morphogenetic Protein (BMP) Response Element (BRE) (AID 2282933). The following applies: HepG2 BMP response element reporter, Attagene transcription factor profiling; actives raise or lower the signal. The procedure, abridged: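 Multiplexed cis-reporter assay, HepG2, 24 h exposure. mRNA from reporter units quantified via RT-PCR/CE; DMSO baseline; bidirectional curve fit.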

Assay [9] concerns the target Retinoic acid receptor alpha (Homo sapiens) (UniProt P10276). Nature of the assay: ATG_DR5_RAR_CIS: Attagene CIS-FACTORIAL HepG2 Assay for human Retinoic Acid Receptor Alpha (RARE), DR5 submotif (AID 2282934). As to conditions: HepG2 Attagene cis-factorial RARE DR5 reporter, mRNA; actives raise or lower the signal. The gist of the method:
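HepG2 cells transiently transfected with multiplexed reporter units; DR5 cis-element drives reporter through endogenous transcription factors. After 24 h dosing, reporter mRNA quantified by RT-PCR, fluorescent labeling, HpaI digestion and capillary electrophoresis; bidirectional fitting versus DMSO.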

For assay [10], the target named is Transcription factor E2F1 (Homo sapiens) (UniProt Q01094). The experiment in a line: ATG_E2F_CIS: Attagene CIS-FACTORIAL HepG2 Assay for human E2F Transcription Factor 1 (AID 2282935). The following applies: HepG2 Attagene cis-reporter, E2F reporter RNA transcripts; actives raise or lower the signal. The gist of the method:
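Transient MRTU transfection of HepG2; 24 h compound exposure; RNA → oligo(dT) RT → PCR → FAM label → HpaI cut → CE fluorescence. Gain/loss of signal fit against DMSO.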

A short description of assay [11]: ATG_E_Box_CIS: Attagene CIS-FACTORIAL HepG2 Assay for human Enhancer Box (E-box) (AID 2282936). The following applies: HepG2 E-box cis-reporter transcription, actives raise or lower the signal. The gist of the method:
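Transiently transfected HepG2, endogenous TF-driven reporters, 24 h dosing. Readout: RT-PCR plus capillary electrophoresis of fluorescent reporter fragments. Gain or loss of signal fitted bidirectionally against DMSO baseline.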

A short description of assay [12]: ATG_EGR_CIS: Attagene CIS-FACTORIAL HepG2 Assay for human Early Growth Response 1 (EGR1) (AID 2282938). The following applies: HepG2 Attagene CIS-FACTORIAL EGR reporter mRNA; actives raise or lower the signal. The procedure, abridged: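 HepG2 cells transiently transfected with cis-element-driven multiplexed reporter units, dosed for 24 h. EGR1-element reporter mRNA quantified by RT-PCR, 6-FAM labelling, HpaI digestion and capillary electrophoresis; bidirectional fit versus DMSO.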

The nature of assay [13]: ATG_ERE_CIS: Attagene CIS-FACTORIAL HepG2 Assay for Estrogen Response Element (ERE) (AID 2282940). The following applies: HepG2 ERE cis-reporter, Attagene RNA transcript; actives raise or lower the signal. The gist of the method:
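Fluorescence of capillary-separated, FAM-labelled reporter cDNA fragments indicates reporter mRNA levels in HepG2 cells exposed to chemicals for 24 h. Transient transfection with cis-regulated units; data fitted in both directions against DMSO.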

Assay [14] is described as follows: ATG_Ets_CIS: Attagene CIS-FACTORIAL HepG2 Assay for human Erythroblast Transformation Specific (ETS) (AID 2282941). The following applies: HepG2 ETS cis-reporter transcription, actives raise or lower the signal. The procedure, abridged: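 Bidirectional fit versus DMSO of reporter mRNA signal, detected by RT-PCR and capillary electrophoresis in HepG2 cells transiently transfected with cis-element reporters and dosed 24 h.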

The target of assay [15] is Hepatocyte nuclear factor 3-beta (Homo sapiens) (UniProt Q9Y261). Nature of the assay: ATG_FoxA2_CIS: Attagene CIS-FACTORIAL HepG2 Assay for human Forkhead box A2 (FOXA2) (AID 2282942). As to conditions: HepG2 cis-reporter transcription factor activity, 24 h; actives raise or lower the signal. The gist of the method:
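HepG2 transiently transfected with a multiplexed cis-promoter reporter library read endogenous FOXA2 activity. After 24 h compound exposure, reporter mRNA was quantified by RT-PCR, HpaI digestion and capillary electrophoresis. Bidirectional fit against DMSO.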

A short description of assay [16]: ATG_FoxO_CIS: Attagene CIS-FACTORIAL HepG2 Assay for human Forkhead box O (FoxO) (AID 2282943). The following applies: HepG2 Attagene cis-reporter, FoxO element, mRNA; actives raise or lower the signal. The procedure, abridged:
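HepG2 cells transiently transfected with cis-element-driven reporter units report endogenous FoxO activity. After 24 h chemical exposure, reporter mRNA quantified by RT-PCR, fluorescent labeling, HpaI digestion and capillary electrophoresis; bidirectional fit versus DMSO.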

The nature of assay [17]: ATG_GATA_CIS: Attagene CIS-FACTORIAL HepG2 Assay for human GATA Binding Protein (AID 2282944). As to conditions: HepG2 GATA cis-element reporter, Attagene multiplex mRNA; actives raise or lower the signal. The gist of the method: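 After transfecting HepG2 cells with multiple cis-regulated reporter units, chemicals are dosed for 24 h; isolated RNA undergoes RT-PCR and fluorescent labeling before capillary electrophoresis, with activity expressed against DMSO.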

Assay [18] can be described thus: ATG_M_61_CIS: Attagene CIS-FACTORIAL HepG2 Assay for M61 Transcription Factor (Internal Marker) (AID 2282937). As to conditions: HepG2 Attagene CIS-FACTORIAL M61 internal marker reporter; actives raise or lower the signal. The gist of the method: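 HepG2 cells transiently transfected with multiplexed cis-promoter reporter units reporting endogenous transcription factor activity, measured 24 h after dosing. Reporter mRNA quantified by RT-PCR and capillary electrophoresis; bidirectional fit against DMSO baseline.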

Assay [19] is described as follows: ATG_M_19_CIS: Attagene CIS-FACTORIAL HepG2 Assay for M19 Transcription Factor (Internal Marker) (AID 2282939). As to conditions: HepG2 Attagene CIS-FACTORIAL M19 internal marker reporter; actives raise or lower the signal. The gist of the method:
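Signals come from fluorescence of labelled reporter-specific PCR fragments resolved by capillary electrophoresis, following 24 h treatment of HepG2 cells transfected with cis-promoter reporter units; activity was fitted in both directions relative to DMSO.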

Assay [20] in a line: ATG_AP_2_CIS: Attagene CIS-FACTORIAL HepG2 Assay for human Activator Protein 2 (AP-2) (AID 2282932). As to conditions: HepG2 AP-2 cis-reporter, Attagene transcription factor profiling; actives raise or lower the signal. The procedure, abridged:
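Read-out: fluorescent reporter mRNA via RT-PCR and capillary electrophoresis, 24 h post-dose in transiently transfected HepG2. Endogenous factors drive cis-promoter reporters; gain or loss of signal fitted bidirectionally against DMSO.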

Inconclusive results are not listed. The source made the active and inactive calls. Rule for the calls, unless noted: active = hit-call score of the fitted dose curve at least 0.9, where 1 is the maximum; inactive = score below 0.9.

Chain of Transcription factor E2F1 (Homo sapiens) (Q01094 whole entry, looked up): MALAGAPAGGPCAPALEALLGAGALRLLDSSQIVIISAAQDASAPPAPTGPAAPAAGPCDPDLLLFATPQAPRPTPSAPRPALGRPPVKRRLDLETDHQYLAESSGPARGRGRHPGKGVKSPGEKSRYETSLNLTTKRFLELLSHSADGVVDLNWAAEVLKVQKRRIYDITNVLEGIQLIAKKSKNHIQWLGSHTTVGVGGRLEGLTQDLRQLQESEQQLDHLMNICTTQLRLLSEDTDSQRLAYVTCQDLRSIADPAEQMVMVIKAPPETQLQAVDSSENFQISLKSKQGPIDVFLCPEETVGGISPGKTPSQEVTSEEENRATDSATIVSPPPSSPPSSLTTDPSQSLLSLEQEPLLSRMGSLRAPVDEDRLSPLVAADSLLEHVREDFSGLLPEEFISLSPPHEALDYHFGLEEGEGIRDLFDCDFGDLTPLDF
Chain of Aryl hydrocarbon receptor (Homo sapiens) (P35869 whole entry, looked up): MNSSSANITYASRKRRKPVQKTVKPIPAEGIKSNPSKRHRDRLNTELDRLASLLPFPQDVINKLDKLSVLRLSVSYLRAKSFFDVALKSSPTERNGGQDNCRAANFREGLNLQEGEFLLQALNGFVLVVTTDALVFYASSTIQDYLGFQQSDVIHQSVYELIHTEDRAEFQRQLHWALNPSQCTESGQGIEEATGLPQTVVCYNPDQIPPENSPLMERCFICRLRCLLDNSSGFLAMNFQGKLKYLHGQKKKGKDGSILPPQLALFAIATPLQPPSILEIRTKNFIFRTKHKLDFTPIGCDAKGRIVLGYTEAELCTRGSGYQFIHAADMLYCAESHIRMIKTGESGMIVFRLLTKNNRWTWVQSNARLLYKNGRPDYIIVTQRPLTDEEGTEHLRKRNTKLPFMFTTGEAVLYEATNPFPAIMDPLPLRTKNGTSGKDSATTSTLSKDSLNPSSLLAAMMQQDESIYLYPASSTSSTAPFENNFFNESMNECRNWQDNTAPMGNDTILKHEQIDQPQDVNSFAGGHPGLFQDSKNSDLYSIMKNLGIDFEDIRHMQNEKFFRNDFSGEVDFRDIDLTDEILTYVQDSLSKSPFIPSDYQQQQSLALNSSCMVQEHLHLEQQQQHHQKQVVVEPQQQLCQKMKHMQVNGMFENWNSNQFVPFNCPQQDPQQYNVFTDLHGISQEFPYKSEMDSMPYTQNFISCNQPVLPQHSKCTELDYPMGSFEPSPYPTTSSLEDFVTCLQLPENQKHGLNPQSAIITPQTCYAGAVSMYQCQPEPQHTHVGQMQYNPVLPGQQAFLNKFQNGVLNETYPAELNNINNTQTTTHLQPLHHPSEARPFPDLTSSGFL
Chain of Hepatocyte nuclear factor 3-beta (Homo sapiens) (Q9Y261 whole entry, looked up): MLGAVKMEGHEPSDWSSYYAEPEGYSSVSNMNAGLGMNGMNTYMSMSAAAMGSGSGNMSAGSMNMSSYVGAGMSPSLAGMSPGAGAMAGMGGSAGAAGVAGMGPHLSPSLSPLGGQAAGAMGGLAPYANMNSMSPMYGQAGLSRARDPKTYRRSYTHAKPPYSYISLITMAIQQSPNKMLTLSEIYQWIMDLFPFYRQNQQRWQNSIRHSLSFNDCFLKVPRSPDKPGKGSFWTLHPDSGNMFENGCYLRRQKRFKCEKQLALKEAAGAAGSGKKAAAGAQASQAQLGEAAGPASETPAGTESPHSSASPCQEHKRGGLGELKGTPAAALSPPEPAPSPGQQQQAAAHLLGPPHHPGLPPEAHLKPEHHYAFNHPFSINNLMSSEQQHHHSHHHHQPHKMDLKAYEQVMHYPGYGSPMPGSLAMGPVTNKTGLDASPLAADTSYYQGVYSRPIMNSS
Chain of Retinoic acid receptor alpha (Homo sapiens) (P10276 whole entry, looked up): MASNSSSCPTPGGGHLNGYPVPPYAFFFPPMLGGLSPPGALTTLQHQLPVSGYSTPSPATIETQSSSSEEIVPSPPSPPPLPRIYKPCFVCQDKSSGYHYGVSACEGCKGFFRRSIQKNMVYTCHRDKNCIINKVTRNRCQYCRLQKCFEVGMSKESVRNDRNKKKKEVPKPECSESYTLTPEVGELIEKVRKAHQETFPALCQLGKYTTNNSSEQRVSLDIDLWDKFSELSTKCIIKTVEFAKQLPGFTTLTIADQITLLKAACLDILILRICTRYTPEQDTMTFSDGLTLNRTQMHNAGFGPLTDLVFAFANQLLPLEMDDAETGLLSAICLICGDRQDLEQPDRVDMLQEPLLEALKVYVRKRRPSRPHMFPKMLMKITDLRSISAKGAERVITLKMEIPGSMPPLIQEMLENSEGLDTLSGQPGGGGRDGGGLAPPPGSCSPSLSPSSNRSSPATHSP

Take `C[C@]12CC[C@H]3C(=CCc4cc(O)ccc43)[C@@H]1CCC2=O`: the AC50 (as a rule, the concentration giving half of the maximal activity seen) in assay [1] is 0.00143 µM (active); in [13], 0.0626 µM (active). Further, the result in [2], in assay [3], in assay [4], in assay [5], in assay [6] and in assay [7] was inactive. In addition, the call in assay [8], in assay [9], in assay [10], in [11], in [12] and in assay [14] was inactive. For the same molecule, the result in assay [15], in assay [16] and in [17] was inactive.

Regarding `CC(C)(C)c1cc(Cc2cc(C(C)(C)C)c(O)c(C(C)(C)C)c2)cc(C(C)(C)C)c1O`, the call in assay [1], in assay [2], in assay [3], in assay [4], in assay [5] and in assay [7] was inactive. Moreover, the call in assay [8], in [9], in assay [10], in [11], in assay [18] and in assay [12] was inactive. Moreover, the result in assay [19], in assay [14], in [15], in assay [16] and in assay [17] was inactive.

On to `CCC(Cc1c(I)cc(I)c(N)c1I)C(=O)O` (stereo unspecified), for which the AC50 in [1] is 15.5 µM (active); in [4], 62.6 µM (active); in assay [13], 4.54 µM (active). In addition, the outcome in [2], in assay [3], in assay [5], in assay [6], in assay [8] and in [9] was inactive. The result in assay [10], in assay [11], in [18], in assay [12], in [19] and in [14] was inactive. The molecule was called inactive in assay [15], in [16] and in assay [17].

For the molecule `NS(=O)(=O)C(F)(F)C(F)(F)C(F)(F)C(F)(F)C(F)(F)C(F)(F)F`, the molecule was classed as inactive in [1], in assay [2], in [3], in [4], in assay [5] and in assay [6]. In addition, the outcome in [20], in assay [8], in [9], in assay [10], in [11] and in assay [18] was inactive. The molecule was classed as inactive in assay [12], in assay [19], in [14], in assay [15], in assay [16] and in assay [17]. Moreover, the AC50 in assay [13] is 41.4 µM (active).

These data come from PubChem BioAssay (EPA / NIEHS).
